# MITF inh – MITF inhibition; 0.28% of 37,000 active; inhibition, % (test concentration not listed); TRPM1 promoter luciferase, luminescence, 24 h; AID 2240; in the data active = inhibition above about 85%; inconclusive = no clear call, values can overlap the other calls; inactive = below about 68%;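 note: human melanocyte line stably carrying TRPM1 promoter luciferase reporter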
# Hedgehog inh – Sonic Hedgehog pathway inhibition; Shh-LIGHT2 Gli-luciferase reporter, 30 h; inhibition, % (no concentration beside the values); 2.1% of 22,000 active; AID 2313;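 active = mean inhibition across valid replicates above about 65%, limit read from the data; inconclusive = mean under the limit, yet half or more replicates past it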;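 note: pathway switched on by Shh-conditioned medium diluted 1 in 25 in low serum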
# Hits are given with their value; . = inactive; ? = inconclusive; / = not tested or not shown; ! = not confirmed by another sample. The sample as a whole holds a higher share of hits than the screen did.
SMILES,MITF inh,Hedgehog inh
COc1ccc(OC)c(S(=O)(=O)c2ccc(Br)cc2)c1,.,.
Cc1ccc(N(CC(=O)NCc2ccco2)S(=O)(=O)c2ccc(C)cc2)cc1,.,.
C=C(C)C(=O)O[C@H]1C[C@@]2(C)O[C@@H]2[C@H]2O[C@H]2C(=C)[C@@H](O)[C@H]2OC(=O)C(=C)[C@@H]21,/,.
C[C@H](CO)N1C[C@H](C)[C@H](CN(C)C(=O)Nc2ccc(F)cc2)Oc2ccc(NC(=O)Nc3ccc(C(F)(F)F)cc3)cc2C1=O,.,69.3
O=S(=O)(NCCNC/C=C/c1ccc(Br)cc1)c1cccc2cnccc12,.,81
CCc1ccc(-n2c(C)nnc2SCC(=O)Nc2ccc(Cl)cc2Cl)cc1,.,/
C[C@@H]1CN([C@@H](C)CO)C(=O)c2cc(NC(=O)Nc3ccc(F)cc3)ccc2O[C@@H]1CN(C)Cc1ccc(Cl)c(Cl)c1,.,84.7
OC(CN1CCNCC1)Cn1c2ccc(Br)cc2c2cc(Br)ccc21 (stereo unspecified),.,78!
COc1ccccc1NC(=O)CN(c1cc(Cl)c(Cl)cc1Cl)S(C)(=O)=O,.,/
CNS(=O)(=O)c1cc(-c2nnc(Nc3cccc(O)c3)c3ccccc23)ccc1C,.,/
Cc1ccc(S(=O)(=O)N(C)C[C@@H]2Oc3c(NC(=O)NC4CCCCC4)cccc3C(=O)N([C@H](C)CO)C[C@@H]2C)cc1,.,107
CCN(C(=O)c1cccc(C(=O)N(CC)c2ccccc2)c1)c1ccccc1,.,.
C/C=C(\C)C(=O)O[C@H]1[C@H](OC(C)=O)[C@@]2(CO)C(CC1(C)C)C1=CCC3[C@@]4(C)CC[C@H](O[C@@H]5O[C@H](C(=O)O)[C@@H](O)[C@H](O[C@@H]6O[C@H](CO)[C@H](O)[C@H](O)[C@H]6O[C@@H]6O[C@@H](C)[C@H](O)[C@@H](O)[C@H]6O)[C@H]5O[C@@H]5O[C@H](CO)[C@@H](O)[C@H](O)[C@H]5O)C(C)(C)C4CC[C@@]3(C)[C@]1(C)C[C@H]2O (stereo partly specified),/,111
COc1ccc(S(=O)(=O)Nc2cccc3c2O[C@@H](CN(C)Cc2ccc(Cl)c(Cl)c2)[C@@H](C)CN([C@H](C)CO)C3=O)cc1,.,114.9
Cc1ccc(S(=O)(=O)Nc2ccccc2/C(O)=C(/C#N)c2nc3ccccc3n2C)cc1,.,.
CC(=O)C(C#N)C(=O)Nc1cc(Br)ccc1Br (stereo unspecified),.,.
COc1ccc(NC(=O)CSc2nnc(-c3ccc(NC(=O)c4ccc(C)cc4)cc3)n2C)cc1Cl,.,/
C[C@H]1CN([C@@H](C)CO)C(=O)c2cc(NC(=O)Nc3ccc(C(F)(F)F)cc3)ccc2O[C@@H]1CN(C)C(=O)Nc1ccc(F)cc1,.,.
C1=Cc2nonc2C2C=C(c3ccccc3)N=C12 (stereo unspecified),.,.
Cc1ccc2nc(CCCC(=O)O)[nH]c2c1,.,.
CC(O)c1nc2ccccc2n1CCOc1ccc(Br)cc1 (stereo unspecified),.,/
C=CCNC1=C2C[C@@H](C)C[C@H](OC)[C@H](O)[C@@H](C)/C=C(\C)[C@H](OC(N)=O)[C@@H](OC)C=C/C=C(/C)C(=O)NC(=CC1=O)C2=O,.,107.5
Cc1ccc2c(c1)c1c(n2CCc2ccncc2)CCN(C)C1,.,.
COc1ccc(Cl)cc1NC(=O)Cn1cnc2sc3c(c2c1=O)CCC(C)C3 (stereo unspecified),.,/
Cc1cccc(NC(=O)CSc2nsc(SCC(=O)Nc3cccc(C)c3)c2C#N)c1,.,.
SMILES,MITF inh,Hedgehog inh
Cc1cc(C(=O)Nc2cccc3c2O[C@@H](CN(C)S(=O)(=O)c2ccc(Cl)cc2)[C@H](C)CN([C@H](C)CO)C3=O)n(C)n1,.,.
Cc1ccc(S(=O)(=O)Nc2cccc3c2O[C@@H](CN(C)Cc2ccc(Cl)c(Cl)c2)[C@@H](C)CN([C@H](C)CO)C3=O)cc1,.,113
C[C@@H]1C[C@@H]2O[C@H]2/C=C/C=C\C(=O)Cc2c(Cl)c(O)cc(O)c2C(=O)O1,.,.
COc1cccc(CO)c1OCC(=O)Nc1ccc(F)cc1,.,/
C=CS(=O)(=O)c1ccc(OC)c(N)c1,.,83
C[C@H]1CN([C@@H](C)CO)C(=O)c2cccc(NC(=O)C3CCCCC3)c2O[C@H]1CN(C)S(=O)(=O)c1ccc(Cl)cc1,.,98.4
O=C1c2c(O)cc(O)cc2O[C@@H](c2ccc(O)cc2)[C@H]1[C@@H]1C(=O)c2c(O)cc(O)cc2O[C@H]1c1ccc(O)cc1,.,72
Cc1cccc(NC(=O)c2cccc(C(=O)Nc3cccc(C)c3)c2)c1,.,.
O=C(O)CCNc1cc(Cl)ccc1Oc1ccc(Cl)cc1,.,.
COc1ccc(-c2coc3cc(O)ccc3c2=O)c(OC)c1,.,80
O=C(Nc1ccccc1)C1CCCCC1,.,/
C=C1C(=O)O[C@@H]2C3C(=C(C)[C@@H](O)[C@@H](OC(=O)/C(=C/C)COC(C)=O)[C@@H]12)C(=O)[C@H]1O[C@@]31C (stereo partly specified),.,72
Cc1ccc(C(=O)CSc2nnc(-c3ccco3)o2)o1,.,/
C=CCSc1ncc2c(=S)[nH]c(=S)[nH]c2n1,.,65
COc1cc(O)c(Cc2ccccc2O)c(O)c1C(=O)CCc1ccccc1,.,.
CSc1ccc2c(c1)C(N1CCN(C)CC1)Cc1ccccc1S2 (stereo unspecified),.,70
Cc1ccc(S(=O)(=O)N(C)C[C@H]2Oc3c(NC(=O)C4CC4)cccc3C(=O)N([C@@H](C)CO)C[C@H]2C)cc1,.,.
